The supplement of paper PMC11732987, “Enantioselective OTUD7B fragment discovery through chemoproteomics screening and high-throughput optimisation” (Communications Chemistry, 2025)

Key:
Assay in all cases: log2 ratio of Biotin-Ahx-Ub-VS probe labelling (fragment/DMSO); higher = less target engagement (more negative = stronger competition), active = hit call of the paper (q ≤ 0.05, log2 ratio ≤ -1)
Details in all cases: compound concentration: 200 uM; treatment time: 3 h
USP34 = USP34 (UniProt Q70CQ2)
USP34, sequence (Q70CQ2 whole entry, the tested form may be a part): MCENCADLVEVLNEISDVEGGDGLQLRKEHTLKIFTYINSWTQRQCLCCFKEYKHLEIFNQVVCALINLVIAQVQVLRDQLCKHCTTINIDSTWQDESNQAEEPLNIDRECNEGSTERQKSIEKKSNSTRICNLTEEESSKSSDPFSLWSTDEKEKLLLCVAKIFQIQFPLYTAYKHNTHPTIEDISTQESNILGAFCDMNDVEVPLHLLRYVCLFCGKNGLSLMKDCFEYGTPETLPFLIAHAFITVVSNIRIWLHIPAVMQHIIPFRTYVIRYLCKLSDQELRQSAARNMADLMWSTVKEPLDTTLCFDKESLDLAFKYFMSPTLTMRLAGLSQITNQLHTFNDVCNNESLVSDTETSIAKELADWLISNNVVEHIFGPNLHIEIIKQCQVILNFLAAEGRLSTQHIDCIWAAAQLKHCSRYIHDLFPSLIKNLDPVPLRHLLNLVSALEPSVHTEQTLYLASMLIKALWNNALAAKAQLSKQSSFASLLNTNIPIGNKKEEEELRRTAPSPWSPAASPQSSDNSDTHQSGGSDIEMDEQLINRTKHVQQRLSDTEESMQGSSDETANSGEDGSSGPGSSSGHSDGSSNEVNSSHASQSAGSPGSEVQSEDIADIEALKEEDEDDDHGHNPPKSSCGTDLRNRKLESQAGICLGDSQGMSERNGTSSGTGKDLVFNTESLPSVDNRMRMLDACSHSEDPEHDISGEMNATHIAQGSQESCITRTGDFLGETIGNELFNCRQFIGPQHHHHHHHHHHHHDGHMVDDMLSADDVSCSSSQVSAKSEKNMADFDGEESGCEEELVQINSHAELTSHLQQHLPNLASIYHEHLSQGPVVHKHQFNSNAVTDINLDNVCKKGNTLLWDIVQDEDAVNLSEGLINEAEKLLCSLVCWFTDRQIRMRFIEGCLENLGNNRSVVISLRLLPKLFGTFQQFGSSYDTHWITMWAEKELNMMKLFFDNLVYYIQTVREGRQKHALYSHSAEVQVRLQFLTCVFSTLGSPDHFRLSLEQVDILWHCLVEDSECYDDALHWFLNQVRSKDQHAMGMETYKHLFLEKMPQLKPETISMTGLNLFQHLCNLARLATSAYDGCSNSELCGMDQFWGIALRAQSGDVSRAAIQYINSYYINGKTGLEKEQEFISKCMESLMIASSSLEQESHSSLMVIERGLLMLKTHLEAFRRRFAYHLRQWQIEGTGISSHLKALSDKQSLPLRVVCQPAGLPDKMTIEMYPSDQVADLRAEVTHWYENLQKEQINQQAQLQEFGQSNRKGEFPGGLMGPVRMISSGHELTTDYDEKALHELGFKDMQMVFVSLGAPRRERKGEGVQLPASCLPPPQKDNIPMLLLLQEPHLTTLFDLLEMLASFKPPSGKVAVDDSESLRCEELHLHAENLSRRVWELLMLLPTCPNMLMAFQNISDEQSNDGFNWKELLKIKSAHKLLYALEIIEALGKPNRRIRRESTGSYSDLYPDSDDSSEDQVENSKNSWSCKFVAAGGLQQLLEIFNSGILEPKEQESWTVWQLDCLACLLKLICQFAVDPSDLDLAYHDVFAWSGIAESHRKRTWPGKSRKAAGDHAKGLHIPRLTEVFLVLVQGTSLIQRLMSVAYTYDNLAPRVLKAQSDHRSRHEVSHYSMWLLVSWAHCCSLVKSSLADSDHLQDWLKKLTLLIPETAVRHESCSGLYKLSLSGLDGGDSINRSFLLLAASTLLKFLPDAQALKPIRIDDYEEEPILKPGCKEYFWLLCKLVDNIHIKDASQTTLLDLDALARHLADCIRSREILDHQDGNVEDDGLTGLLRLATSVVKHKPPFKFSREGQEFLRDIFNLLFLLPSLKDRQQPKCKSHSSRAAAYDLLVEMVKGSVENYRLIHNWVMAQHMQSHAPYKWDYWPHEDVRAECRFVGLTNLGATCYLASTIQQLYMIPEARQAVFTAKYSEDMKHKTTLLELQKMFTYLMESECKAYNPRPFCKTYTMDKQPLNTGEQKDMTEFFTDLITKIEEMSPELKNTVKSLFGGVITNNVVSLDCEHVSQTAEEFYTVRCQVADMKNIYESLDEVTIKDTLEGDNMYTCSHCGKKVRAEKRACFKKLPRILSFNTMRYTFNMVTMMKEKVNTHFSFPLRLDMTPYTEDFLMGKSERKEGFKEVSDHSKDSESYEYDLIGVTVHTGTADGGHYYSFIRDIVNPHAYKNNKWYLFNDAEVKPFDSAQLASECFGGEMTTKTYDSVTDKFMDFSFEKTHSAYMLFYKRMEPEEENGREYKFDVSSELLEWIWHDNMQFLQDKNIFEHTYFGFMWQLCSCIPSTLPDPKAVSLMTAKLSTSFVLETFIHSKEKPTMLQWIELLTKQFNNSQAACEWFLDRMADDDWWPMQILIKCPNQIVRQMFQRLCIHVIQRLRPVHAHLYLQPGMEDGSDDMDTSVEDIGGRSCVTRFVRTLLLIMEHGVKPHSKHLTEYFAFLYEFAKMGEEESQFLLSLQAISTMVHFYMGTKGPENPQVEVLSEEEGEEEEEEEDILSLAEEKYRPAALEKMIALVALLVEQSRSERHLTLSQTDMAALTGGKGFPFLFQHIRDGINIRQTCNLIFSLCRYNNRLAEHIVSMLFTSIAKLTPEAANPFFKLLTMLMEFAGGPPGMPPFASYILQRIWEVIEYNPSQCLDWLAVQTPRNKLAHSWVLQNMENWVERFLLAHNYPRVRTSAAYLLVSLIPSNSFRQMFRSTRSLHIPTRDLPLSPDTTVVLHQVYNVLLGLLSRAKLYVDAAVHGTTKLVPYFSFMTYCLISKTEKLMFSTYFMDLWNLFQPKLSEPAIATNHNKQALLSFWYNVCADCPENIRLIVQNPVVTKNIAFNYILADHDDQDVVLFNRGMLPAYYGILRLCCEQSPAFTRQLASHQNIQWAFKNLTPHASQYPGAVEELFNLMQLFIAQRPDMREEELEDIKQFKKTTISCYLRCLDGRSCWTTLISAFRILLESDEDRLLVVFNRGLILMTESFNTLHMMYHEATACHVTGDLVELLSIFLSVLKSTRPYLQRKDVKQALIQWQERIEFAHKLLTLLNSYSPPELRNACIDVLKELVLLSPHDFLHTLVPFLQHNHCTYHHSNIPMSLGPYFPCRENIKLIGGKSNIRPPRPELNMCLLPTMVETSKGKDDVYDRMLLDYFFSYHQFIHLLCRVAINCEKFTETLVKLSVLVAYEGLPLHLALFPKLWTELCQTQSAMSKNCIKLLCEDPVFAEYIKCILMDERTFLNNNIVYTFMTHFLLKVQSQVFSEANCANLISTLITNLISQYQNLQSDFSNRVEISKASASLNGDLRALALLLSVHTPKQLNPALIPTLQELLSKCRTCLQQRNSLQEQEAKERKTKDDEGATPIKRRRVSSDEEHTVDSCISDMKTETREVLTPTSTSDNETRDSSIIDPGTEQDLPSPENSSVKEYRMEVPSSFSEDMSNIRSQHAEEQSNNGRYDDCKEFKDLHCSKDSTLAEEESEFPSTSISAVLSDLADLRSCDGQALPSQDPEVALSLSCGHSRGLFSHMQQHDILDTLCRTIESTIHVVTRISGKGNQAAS
Procedure, shortened: (§1)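 Labelled DUBs from HEK293T lysate were NeutrAvidin-enriched, digested with LysC and trypsin, and run by diaPASEF LC-MS/MS. Before that, each 495 µg sample in Tris/CHAPS/IGEPAL buffer with protease inhibitors was treated in triplicate with fragment at 200 µM or vehicle for 3 h, then with Biotin-Ahx-Ub-VS at 0.5 µM final for 1 h. Values are average log2 ratios of fragment over vehicle by unpaired t-test, based on global-median-normalised Spectronaut label-free quantities from proteins with ≥2 unique peptides.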

USP36 = molecular target: T1, USP36 (UniProt Q9P275)
T1 sequence (whole entry): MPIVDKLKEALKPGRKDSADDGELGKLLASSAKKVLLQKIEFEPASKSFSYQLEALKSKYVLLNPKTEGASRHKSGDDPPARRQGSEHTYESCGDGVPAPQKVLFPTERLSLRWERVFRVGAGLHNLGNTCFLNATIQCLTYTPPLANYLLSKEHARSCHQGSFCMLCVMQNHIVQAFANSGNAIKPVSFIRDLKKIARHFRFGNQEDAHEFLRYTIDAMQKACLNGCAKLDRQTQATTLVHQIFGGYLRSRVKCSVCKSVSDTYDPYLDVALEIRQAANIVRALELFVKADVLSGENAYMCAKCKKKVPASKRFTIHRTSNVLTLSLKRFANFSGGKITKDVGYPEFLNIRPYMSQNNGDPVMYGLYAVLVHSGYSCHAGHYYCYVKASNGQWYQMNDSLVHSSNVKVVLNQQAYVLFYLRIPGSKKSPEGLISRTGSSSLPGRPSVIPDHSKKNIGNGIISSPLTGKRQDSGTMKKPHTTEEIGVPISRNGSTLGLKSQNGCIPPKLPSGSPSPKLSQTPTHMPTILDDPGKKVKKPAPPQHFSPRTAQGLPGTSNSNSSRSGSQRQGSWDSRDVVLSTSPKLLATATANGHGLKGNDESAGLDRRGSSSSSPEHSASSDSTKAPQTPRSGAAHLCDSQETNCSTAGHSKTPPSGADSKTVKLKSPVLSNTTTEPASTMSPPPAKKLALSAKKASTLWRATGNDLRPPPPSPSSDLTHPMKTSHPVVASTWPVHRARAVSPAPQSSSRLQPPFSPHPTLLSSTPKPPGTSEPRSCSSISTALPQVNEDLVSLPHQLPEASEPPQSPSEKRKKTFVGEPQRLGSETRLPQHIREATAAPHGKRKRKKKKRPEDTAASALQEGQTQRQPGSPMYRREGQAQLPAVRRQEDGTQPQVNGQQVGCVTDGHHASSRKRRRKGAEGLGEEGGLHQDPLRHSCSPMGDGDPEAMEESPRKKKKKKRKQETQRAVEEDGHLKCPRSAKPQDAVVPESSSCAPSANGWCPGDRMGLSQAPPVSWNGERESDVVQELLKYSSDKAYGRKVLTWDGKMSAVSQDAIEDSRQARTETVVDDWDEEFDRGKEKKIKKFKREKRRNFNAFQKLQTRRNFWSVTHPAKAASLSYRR
Procedure, shortened: as §1

USP38 = molecular target: T2, USP38 (UniProt Q8NB14)
T2 sequence (whole entry): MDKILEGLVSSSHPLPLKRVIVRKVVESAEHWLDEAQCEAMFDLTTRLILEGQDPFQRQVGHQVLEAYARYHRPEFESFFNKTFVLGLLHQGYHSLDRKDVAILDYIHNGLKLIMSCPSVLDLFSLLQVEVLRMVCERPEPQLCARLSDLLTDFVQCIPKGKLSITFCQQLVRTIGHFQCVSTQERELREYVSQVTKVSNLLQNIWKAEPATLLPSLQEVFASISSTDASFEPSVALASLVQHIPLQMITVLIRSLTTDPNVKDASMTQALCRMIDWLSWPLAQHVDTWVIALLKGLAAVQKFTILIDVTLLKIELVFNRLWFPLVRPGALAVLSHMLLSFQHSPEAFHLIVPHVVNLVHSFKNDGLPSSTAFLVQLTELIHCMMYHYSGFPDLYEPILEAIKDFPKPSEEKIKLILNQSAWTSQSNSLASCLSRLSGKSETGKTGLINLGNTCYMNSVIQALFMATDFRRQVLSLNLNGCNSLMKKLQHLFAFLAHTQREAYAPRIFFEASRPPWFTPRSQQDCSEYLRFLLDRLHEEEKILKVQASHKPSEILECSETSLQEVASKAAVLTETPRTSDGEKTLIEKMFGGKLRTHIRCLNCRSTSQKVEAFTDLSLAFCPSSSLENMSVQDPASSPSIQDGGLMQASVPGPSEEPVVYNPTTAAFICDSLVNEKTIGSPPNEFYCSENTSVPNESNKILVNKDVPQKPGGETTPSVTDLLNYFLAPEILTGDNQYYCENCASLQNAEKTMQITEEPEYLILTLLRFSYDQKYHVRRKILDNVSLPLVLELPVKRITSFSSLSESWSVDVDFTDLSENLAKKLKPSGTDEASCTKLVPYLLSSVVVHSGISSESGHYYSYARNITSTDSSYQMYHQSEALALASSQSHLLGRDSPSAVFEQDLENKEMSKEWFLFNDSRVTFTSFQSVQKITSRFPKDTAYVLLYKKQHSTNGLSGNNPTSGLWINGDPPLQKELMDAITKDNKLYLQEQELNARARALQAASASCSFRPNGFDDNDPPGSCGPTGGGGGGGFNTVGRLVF
Procedure, shortened: as §1

USP39 = molecular target: T3, USP39 (UniProt Q53GS9)
T3 sequence (whole entry): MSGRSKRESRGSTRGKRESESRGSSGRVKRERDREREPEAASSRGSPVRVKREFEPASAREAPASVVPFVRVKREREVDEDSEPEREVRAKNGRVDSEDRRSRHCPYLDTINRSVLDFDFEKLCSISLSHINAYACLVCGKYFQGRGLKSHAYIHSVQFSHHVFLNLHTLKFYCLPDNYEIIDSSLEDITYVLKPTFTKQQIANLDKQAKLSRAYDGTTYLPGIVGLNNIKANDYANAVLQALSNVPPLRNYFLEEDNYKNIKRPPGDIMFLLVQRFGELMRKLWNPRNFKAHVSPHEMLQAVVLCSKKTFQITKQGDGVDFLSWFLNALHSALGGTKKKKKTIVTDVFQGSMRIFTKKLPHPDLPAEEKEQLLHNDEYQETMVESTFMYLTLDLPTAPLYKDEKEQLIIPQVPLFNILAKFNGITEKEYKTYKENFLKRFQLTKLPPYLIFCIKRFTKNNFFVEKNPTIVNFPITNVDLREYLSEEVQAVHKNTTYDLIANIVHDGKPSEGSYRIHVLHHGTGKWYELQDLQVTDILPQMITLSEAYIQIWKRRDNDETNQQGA
Procedure, shortened: as §1

USP4 = molecular target: T4, USP4 (UniProt Q13107)
T4 sequence (whole entry): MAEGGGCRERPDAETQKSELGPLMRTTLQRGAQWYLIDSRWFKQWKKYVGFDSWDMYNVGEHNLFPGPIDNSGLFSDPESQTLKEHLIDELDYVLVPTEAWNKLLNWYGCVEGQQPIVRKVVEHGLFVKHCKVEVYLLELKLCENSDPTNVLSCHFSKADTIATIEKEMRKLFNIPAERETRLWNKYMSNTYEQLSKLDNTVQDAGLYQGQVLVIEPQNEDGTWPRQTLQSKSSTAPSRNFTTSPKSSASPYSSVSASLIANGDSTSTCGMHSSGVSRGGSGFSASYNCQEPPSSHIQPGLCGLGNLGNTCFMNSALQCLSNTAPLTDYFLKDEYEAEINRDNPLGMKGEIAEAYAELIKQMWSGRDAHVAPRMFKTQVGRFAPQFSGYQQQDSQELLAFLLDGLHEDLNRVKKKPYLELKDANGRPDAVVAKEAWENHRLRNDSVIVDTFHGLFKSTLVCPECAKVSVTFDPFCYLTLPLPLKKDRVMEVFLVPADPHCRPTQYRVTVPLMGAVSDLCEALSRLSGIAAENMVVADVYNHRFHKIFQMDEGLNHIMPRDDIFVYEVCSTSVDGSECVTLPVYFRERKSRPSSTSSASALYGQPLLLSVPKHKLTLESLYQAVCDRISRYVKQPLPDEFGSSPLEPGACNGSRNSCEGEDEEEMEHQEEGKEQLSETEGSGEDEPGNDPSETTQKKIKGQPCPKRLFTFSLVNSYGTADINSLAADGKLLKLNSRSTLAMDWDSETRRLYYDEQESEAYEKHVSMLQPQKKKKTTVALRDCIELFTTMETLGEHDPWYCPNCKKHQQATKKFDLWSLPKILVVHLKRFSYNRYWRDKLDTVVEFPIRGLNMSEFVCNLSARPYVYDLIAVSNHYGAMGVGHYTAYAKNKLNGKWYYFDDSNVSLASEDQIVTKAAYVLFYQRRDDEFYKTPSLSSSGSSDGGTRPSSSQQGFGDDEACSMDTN
Procedure, shortened: as §1

Measured: log2 ratio of Biotin-Ahx-Ub-VS probe labelling

CC1Cc2ccccc2N1C(=O)CCl (stereo not given)
inactive: USP34 -0.159 | USP36 0.0162 | USP38 -0.00784 | USP39 -0.0124 | USP4 -0.603
